Screening data deposited in PubChem by National Center for Advancing Translational Sciences (NCATS).
Hits are enriched below; roughly 7.9% of the tested compounds scored in any of these assays.
FMDV inh – High Throughput Screening for Foot and Mouth Disease Virus Antivirals | FMDV antiviral cell-based qHTS | Potency, µM (titrated, usually from 57.9 µM), for the others: at the top dose activity change, negative = inhibition, actives largely listed as inhibitors | AID 1159524, 2015 | 410,000 compounds, 1.2% hits; calls by dose curve; tested in HEK293T cells; note: read-out not given here; potency is the fitted concentration of half-maximal effect; nearly all actives have a fitted effect of over 45% in size
Lassa entry inh – qHTS for Inhibitors of binding or entry into cells for Lassa Virus; Lassa virus pseudotype entry inhibition, cell reporter; AID 540256, 2011; Potency, µM (titrated, usually from 37.9 µM), for inactives: top-dose activity change, negative = inhibition, hits mostly inhibitors; 300,000 compounds, 1.2% hits; calls by dose curve; tested in HEK293 cells; note: potency is the fitted concentration of half-maximal effect; nearly all actives have a fitted effect of over 50% in size
HCMV antiviral – qHTS Assay for inhibitors of the human cytomegalovirus (HCMV); HFF cells, HCMV-luciferase reporter, 72 h; hits give low values; activity change, negative = inhibition, % at 57.5 µM; 410,000 compounds, 4.5% hits; in the data active = activity change below about -60%; inconclusive = no clear call, values can overlap the other calls; inactive = above about -39%
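Human foreskin fibroblasts infected with luciferase-reporter HCMV at MOI 1 PFU/cell, compounds at two doses. Luciferase measured 72 h post infection; normalized to buffer-only basal and Salinomycin (10uM) controls.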
MARV entry inh – qHTS for inhibitors of binding or entry into cells for Marburg Virus | Marburg virus pseudotyped entry inhibition, cell reporter | Potency, µM (top dose mostly 37.8 µM), for the others: at the top dose activity change, negative = inhibition, usual class: inhibitors | 300,000 compounds, 1.8% hits; calls by dose curve; tested in HEK293 cells; note: potency is the fitted concentration of half-maximal effect
HCV inhibitor – qHTS Assay for Inhibitors of Hepatitis C Virus (HCV); Huh7.5.1 HCVcc-Cre infection, luciferase reporter, 44 h; Potency, µM (series often up to 41.8 µM), inactives show at the top dose activity change, negative = inhibition, most hits filed as inhibitors; 340,000 compounds, 3.4% hits; AID 651820, 2012; active = well fitted inhibition curve with a large enough effect; inconclusive = small, poorly fitted or top-dose-only effect, or another doubt; inactive = no such curve, though single readings can be large or run the other way; note: potency is the fitted concentration of half-maximal effect
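Whole-lifecycle infectious HCVcc-Cre system; cells 1,000/well, compound then virus (~0.5 moi) added 4 h after plating, 44 h culture. Luciferase read 15 sec following 15 min substrate incubation, room temp.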
The depositor's hits bear a star; u = inconclusive; x = no result shown; ! = a repeat was not active; [ ] = another dose, or the depositor's remark. % is set by controls: 0 for no effect and ±100 for the full control effect.

SMILES	FMDV inh	Lassa entry inh	HCMV antiviral	MARV entry inh	HCV inhibitor
COc1cccc(C2C(C(=O)Nc3ccccc3)=C(C)Nc3nnnn32)c1OC (centres undefined)	-1%	-22%[46.1 µM]	-100*	x	x
CC(C)(C)c1cc(CCC(=O)Nc2ccncc2)cc(C(C)(C)C)c1O	-7%	x	-63*	x	u
COc1ccc(-c2cc(C(=O)NNC(=O)c3csc(N4CCOCC4)n3)c3ccccc3n2)cc1OC	-17%	-9%	-12	u	10µM*
CC1N=C2c3ccccc3N=C(SCC(=O)NCCc3ccc(Cl)cc3)N2C1=O (centres undefined)	7%	15%[46.1 µM]	-15	x	x
C/C(=N\NC(=O)c1ccc(C)cc1)c1c(C)[nH]n(-c2ccccc2)c1=O	17%	x	-92*	x	2%
Cc1ccc(S(=O)(=O)C2(S(=O)(=O)c3ccc(C)cc3)CC2)cc1	u	u	-24	11µM*	2%
COC(=O)c1c(NC(=O)CSc2ncnc3[nH]ncc23)sc2c1CCC2	5%	u	-81*	12%[46.1 µM]	6%
O=C(Nc1ccc2nc(-c3ccco3)c(-c3ccco3)nc2c1)NC1CC1	24%	-13%	x	-1%	u
Fc1ccccc1Sc1ccccc1CNC1=NCCN1	-17%	u	-61*	-8%	u
COc1ccc(C(NC(=O)c2cc(OC)ccc2OC)c2ccccc2)cc1 (centres undefined)	0%	u	39	u	u
COC(=O)c1cc(=O)n(CCc2ccccc2F)c(=Nc2ccc(F)c(Cl)c2)s1	16µM*	x	u	-6%	7.9µM*
Cc1ccccc1C(=O)N1CCN(c2ccc(NC(=O)c3ccc([N+](=O)[O-])o3)cc2)CC1	u	-30%[46.1 µM]	-98*	u	u
O=S(=O)(Nc1cccc(S(=O)(=O)N2CCCCC2)c1)c1ccc(Cl)s1	-25%	x	-67*	x	11%
Cc1ccccc1CS(=O)(=O)c1ncc(Cl)c(C(=O)Nc2nnc(C(C)C)s2)n1	20µM*	u	-99*	u	x
CC(C)(C)c1cc([N+](=O)[O-])cc(C(C)(C)C)c1O	u	16µM*	-100*	6.5µM*	10µM*
O=C(Nc1ccc(C(=O)c2ccccc2)cc1)c1ccccc1	18%	u	13	u	2.8µM*
CC1=C(c2ccc(C(C)C)cc2)S(=O)(=O)N=C1N1CCN(c2ccccc2F)CC1	6%	-1%[46.1 µM]	-62*	-23%[46.1 µM]	x
CC(=O)c1cccc(NC(=O)C2Cc3c(-c4ccccc4Oc4ccccc4)ccnc3O2)c1 (centres undefined)	u	x	-66*	x	x
CCS(=O)(=O)N1CC(=O)N(c2ccc(C)c(C)c2)C(C)(C(=O)NC2CCCCC2)C1 (centres undefined)	-4%	11%[46.1 µM]	0	x	x
COc1cc(C(=O)Nc2cc(OC)c(OC)c(OC)c2)ccc1OCc1c(C)noc1C	-21%	-20%	277	5%	11µM*
C#CCN(C[C@H]1[C@H](OC(=O)Nc2cccs2)[C@H](OC(=O)Nc2cccs2)CN(C(=O)OC(C)C)N1C(=O)OC(C)C)S(=O)(=O)c1ccc(C)cc1	x	x	-79*	x	x
Cn1nnnc1SCCNCc1cc(Br)ccc1OCc1ccccc1Cl	u	u	-69*	u	x
COc1cccc(C(=O)NCc2nc(-c3ccccc3)no2)c1OC	-10%	4%[46.1 µM]	8	u	x
Cc1ccc(NC(=O)c2oc3ccc(S(=O)(=O)N4CCCCC4)cc3c2C)c(C)c1	u	6%[46.1 µM]	8	x	x
CNC(=O)c1ccc(Nc2nnc(-c3ccc(C)c(S(=O)(=O)N4CCOCC4)c3)c3ccccc23)cc1	-30%	u	0	x	x
SMILES	FMDV inh	Lassa entry inh	HCMV antiviral	MARV entry inh	HCV inhibitor
O=C(NCC1CCC2(CCN(Cc3c[nH]c4ccccc34)CC2)O1)C1CCOCC1 (centres undefined)	4%	x	x	x	x
O=C(Nc1ccccc1)Nc1n[nH]c2nnc(-c3ccccc3)c(-c3ccccc3)c12	u	x	8	x	14µM*
Cc1ccc(C)c(NC(=O)c2ccccc2NS(=O)(=O)c2cc([N+](=O)[O-])ccc2C)c1	u	u	-87*	4.1µM*	8.9µM*
COc1cccc(/C=C2/CCC(CN(C)C)C2=O)c1 (centres undefined)	25µM*	13µM*	-87*	11µM*	u
CN(Cc1ccccc1)Cc1cc(=O)oc2ccccc12	18%	u	19	x	x
O=C(C[C@H]1C(=O)N(Cc2ccccc2)C[C@@H]1Cc1ccccc1)Nc1ccccc1	2%	16µM*	-16	x	-20%
CN(CCOc1ccc(Cl)cc1)c1ccc(S(=O)(=O)N2CCCCC2)cn1	-24%	u	-11	u	14µM*
Cc1ccc2c(c1)C(c1ccc(F)cc1)N(C(=O)c1ccc(S(=O)(=O)N(C)C)cc1)CC(=O)N2 (centres undefined)	0%	x	x	x	-12%
COc1cccc(-c2cc(C(=O)N3CCOCC3)no2)c1	-1%	-21%[46.1 µM]	66	10µM*	14%
Cc1ccc(S(=O)(=O)n2ccc3cccnc32)cc1	-3%	13%	13	14%	-1%
CCc1ccc(-n2nc(CO)c(C(=O)NCCOC)n2)cc1	13%	1%[46.1 µM]	59	-11%[46.1 µM]	x
NS(=O)(=O)c1ccc(Nc2nc(-c3cccc([N+](=O)[O-])c3)cs2)cc1	u	-13%[46.1 µM]	u	-30%[46.1 µM]	25µM*
C/C(=N\NC(=O)c1cccc(N/N=C(\C)c2cc(O)ccc2O)c1)c1cc(O)ccc1O	0%	u	-78*	u	u
O=C(NC1CCCCC1)c1cccc(OCc2ccccc2)c1	-13%	-23%[46.1 µM]	u	-24%[46.1 µM]	14µM*
CCCCCCCCCCCCCCCC(=O)OC[C@H](COP(=O)([O-])OCC[N+](C)(C)C)OC(C)=O	-1%[6.7 µM]	x	x	x	x
CC(C(=O)Nc1ccccc1C(F)(F)F)n1nc(-c2ccccc2)c2c(c1=O)CCCC2 (centres undefined)	-2%	17%[46.1 µM]	-36	u	x
Cc1ccc(S(=O)(=O)n2cccc2/C=C/[N+](=O)[O-])cc1	16µM*	x	-98*	x	x
O=C1OCC/C1=C\c1ccc2c(c1)OCO2	-1%	12%[46.1 µM]	19	7%[46.1 µM]	11%
Cc1ccc(NC(=O)C2C3CCCCC32)cc1[N+](=O)[O-] (centres undefined)	49%	x	-19	x	-9%
CC(=O)Nc1ccc(/C=C/C(=O)c2ccc3c(c2)OCCO3)cc1	-28%	-25%	-13	1%[46.1 µM]	-12%
Cc1ccc(S(=O)(=O)N2CCC(C(=O)N3CCCC3C(=O)N[C@@H](CC(C)C)C(=O)NCC(N)=O)CC2)cc1 (some centres undefined)	-6%	x	14	x	1µM*
COc1cc2ncnc(NCc3cccc(Cl)c3)c2cc1OC	-11%	x	u	x	u
O=C(Cn1cc(C(=O)c2ccco2)c2ccccc21)NC1CCCC1	-9%	0%	57	-8%	u
Cc1ccc(C)c(N2CCN(C(=O)CC3Sc4ccccc4NC3=O)CC2)c1 (centres undefined)	u	u	-26	u	10µM*
OCCCn1c(-c2ccccc2)csc1=Nc1ccccc1	u	-17%	-30	u	u
